Hits are enriched below; roughly 11% of the tested compounds scored in any of these assays.
PNC assembly inh = blocks assembly of the perinucleolar compartment; PC3M PTB-GFP, PNC prevalence imaging, 16 h; active compounds read low; activity change (PNC), negative = inhibition, % at 10 µM; 140,000 tested, 3.1% active;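 active means readout at or below -70, meaning at least 70% loss of cells showing the perinucleolar compartment, a nuclear body marking cancer cells; inconclusive means readout between -30 and a set limit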;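 further: plate controls were DMSO wells for no effect and camptothecin positive control wells for full effect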
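Compounds are pinned in duplicate onto adhered PC3M cells stably expressing GFP-tagged PTB and incubated 16 h at 37 C. Cells are then fixed, nuclei stained with Hoechst, and PNC-positive cells counted.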
HPGD inh = blocks human HPGD enzyme activity. P15428. Potency, µM, inactives show top-dose activity change, negative = inhibition, actives largely listed as inhibitors. purified HPGD, NADH fluorescence kinetic, PGE2 substrate. AID 894. 150,000 tested, 4.3% active; further: potency means the concentration at half of the fitted maximal effect
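NADH formation kinetics: reaction with 30 uM PGE2 and 1 mM NAD+ (final), 20 nM enzyme, Tris-HCl pH 8 with Tween 20, after 15 min compound preincubation at room temperature. Fluorescence change, last versus first of five reads.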
ALDH1A1 block = inhibitors of human aldehyde dehydrogenase 1A1; AID 1030; Potency, µM (titrated, usually from 75.3 µM), inactives show at the highest dose activity, negative = inhibition, usual class: inhibitors; 220,000 tested, 7.3% active; Purified ALDH1A1, NADH fluorescence, propionaldehyde substrate;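 further: potency means the concentration at half of the fitted maximal effect; plate controls were no enzyme wells and a reference inhibitor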
Target sequence (P00352 whole entry, looked up): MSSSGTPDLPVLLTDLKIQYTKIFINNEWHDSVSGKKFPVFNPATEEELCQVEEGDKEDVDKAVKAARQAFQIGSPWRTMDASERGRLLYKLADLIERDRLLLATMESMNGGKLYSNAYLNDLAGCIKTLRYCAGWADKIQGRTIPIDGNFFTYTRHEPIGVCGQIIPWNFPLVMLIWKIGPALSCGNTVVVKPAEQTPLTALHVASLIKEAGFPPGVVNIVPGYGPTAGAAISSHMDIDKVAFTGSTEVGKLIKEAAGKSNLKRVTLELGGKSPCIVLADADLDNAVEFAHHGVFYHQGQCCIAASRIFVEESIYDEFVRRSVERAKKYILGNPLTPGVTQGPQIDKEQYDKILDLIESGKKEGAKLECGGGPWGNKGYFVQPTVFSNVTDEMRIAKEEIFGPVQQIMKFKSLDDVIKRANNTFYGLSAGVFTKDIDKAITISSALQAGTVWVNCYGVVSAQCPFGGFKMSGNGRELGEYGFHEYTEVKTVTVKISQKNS
Starred values were filed as active, the others as inactive; ? = inconclusive; . = no result shown; [ ] = another dose, or the depositor's remark. Unless noted, the call rests on the fitted dose curve; in most records, active means well fitted inhibition curve with a large enough effect (not every such curve was filed as active); inconclusive means small, poorly fitted or top-dose-only effect, or another doubt; inactive means no such curve, though single readings can be large or run the other way. Unless noted, on the % scale 0 is the no-effect control and ±100 the full control effect.

SMILES | PNC assembly inh | HPGD inh | ALDH1A1 block
CC1(C)CC(=O)C(C=NCCc2ccccn2)=C(O)C1 | 12 | 3% | 3%
COC(=O)/C(=N/Nc1ccccc1C)Sc1nnc(C(O)c2ccccc2)n1-c1ccccc1 (configuration not stated) | -7 | 32µM* | -5%
CCCn1c(N)c(C(c2ccc(OC)cc2)N2CCN(c3ccccc3)CC2)c(=O)[nH]c1=O (configuration not stated) | 22 | -19% | 2.5µM*
CCO[P@]1(=O)OC[C@@H]2O[C@H](n3cnc4c(N)ncnc43)[C@H](O)[C@@H]2O1 | . | -3% | 5%[13.5 µM]
O=C(N1CCN(c2ccccn2)CC1)C(Cl)(Cl)Cl | ? | -23% | ?
COc1ccc(CCn2c(SCCN3CCCCC3)nc3ccccc3c2=O)cc1OC | . | . | -2%
CCOC(=O)Cc1cc(-c2ccccc2)nc2ccc3ccccc3c12 | 11 | ? | ?
CC(=O)Nc1ccccc1C(=O)C(=O)Nc1cccc(C(=O)N2CC(C)CC(C)C2)c1 (configuration not stated) | . | . | -10%
Cc1ccccc1-n1c(C)nnc1SCC(=O)NNC(=O)c1ccccc1 | ? | -10% | -16%
CCOn1c(=O)c(-c2cccc3ccccc23)[n+]([O-])c2ccccc21 | . | . | 22µM*
O=c1c2ccccc2nc(-c2ccccc2)n1Cc1ccco1 | ? | -18% | ?
CCc1cc2cc(C)ccc2nc1SCC(=O)Nc1cc(C)on1 | ? | -15% | 7%
CC[C@@H](C)[C@H](NC(=O)OC(C)(C)C)c1nnc(S(=O)(=O)Cc2cc(C)ccc2C)o1 | 2 | . | 4%
CCn1c(SCC(=O)NNC(=O)c2ccc(OC)cc2)nnc1-c1ccco1 | . | . | -10%
COc1ccc2c(c1)OC13CCCCC1C2C(C(=O)c1ccccc1)C(=O)N3 (configuration not stated) | 17 | -11% | ?
O=C(/C=C/c1ccccc1)c1ccccc1 | 20 | -23% | -13%
Cc1ccc(NCCC(=O)c2cccs2)cc1 | . | . | 0.89µM*
CCC(/C=N/NC(=O)C(N)=O)CC | ? | 0% | 5%
Cc1cc(Cl)cc(Br)c1OCCCN1C(=O)NC(C)(C)C1=O | -80* | -17% | ?
CCOC(=O)C(C)Oc1ncnc2cccc(F)c12 (configuration not stated) | . | . | -7%
CC(C)OC(=O)n1c(=S)oc2ccccc21 | -4 | ? | 7.1µM*
COc1ccc(N=C2NC(=O)/C(=C\C=C\c3ccco3)S2)cc1 | . | . | 11µM*
CCCCCCC#CC1C=CC(OC(=O)OCC)C(COC(=O)OCC)O1 (configuration not stated) | . | . | 4µM*
CC(=O)NC(Cc1ccc(C(C)C)cc1)C(=O)NC1CCN(C(=O)c2cccc(C)c2)CC1 (configuration not stated) | . | . | 25µM*
O=C1NC(=O)[C@@]2(CCOc3ccc(F)cc32)N1 | . | -2% | 1%
SMILES | PNC assembly inh | HPGD inh | ALDH1A1 block
Cc1ccc(S(=O)(=O)N(C)Cc2ccc(-c3nnc4n3CCC4)cc2)cc1 | 3 | 4.5µM* | -9%
O=C1C[C@@H]2CCN3C(=O)CCC[C@@H]([C@H]23)[C@@H]1Cc1ccccc1 | . | -1% | 16µM*
O=C(NNC(=O)C1CC1c1ccccc1)c1ccccc1F (configuration not stated) | . | . | 9%
O=C(Nc1nnc(COc2ccc(F)cc2)s1)c1cccs1 | ? | -20% | 1%
O=c1oc2ccccc2c(Nc2ccccc2)c1[N+](=O)[O-] | -16 | -10% | ?
CCSC1(SCC)N=C(N)C2(C#N)C(c3ccc(OC)c(OC)c3OC)C12C#N (configuration not stated) | ? | 8.9µM* | ?
Cc1cc(S(=O)(=O)N2CCN(c3c(C)cccc3C)CC2)ccc1F | -8 | -14% | ?
CCc1c(C)nc(Nc2nc(C)c3ccc(OC)cc3n2)[nH]c1=O | -27 | -4% | 2.2µM*
CCC(C)c1ccccc1NC(=O)COC(=O)c1ccc(N2CCCC2)c([N+](=O)[O-])c1 (configuration not stated) | 16 | -27% | 13µM*
O=C(N/N=C/c1cccs1)c1cc(-c2ccncc2)nc2ccccc12 | -109* | -15% | ?
O=C1Cn2c(nc3ccccc32)N1c1ccccc1F | -102* | -3% | 6%
CCOC(=O)N1CCC(NC(=O)Cn2cc3c(n2)CCC(C)C3)CC1 (configuration not stated) | 150 | -10% | 1%
Cc1ccccc1OS(=O)(=O)c1cn(C)c(=O)n(C)c1=O | . | . | 17%
O=C(Nc1cccc(F)c1)N1CCC2(CC1)CCN(C(=O)c1csnn1)CC2 | . | -1% | 5%
NC(=O)Cc1nc(-c2ccc(Br)cc2)cs1 | 44 | -11% | 10%
CC1(C)NC(=O)N(CCOCCOc2cccc(Oc3ccccc3)c2)C1=O | -1 | -1% | -9%
O=C1/C(=C/c2ccc([N+](=O)[O-])cc2)C=C(c2ccccc2)N1c1ccccc1 | 10 | . | -2%
Cc1nc(NC(=O)CSc2nc3cccnc3n2Cc2ccccc2)sc1C | 5 | -17% | -7%
CC(C)(C)CC(C)(C)NC(=S)NC1CCN(Cc2ccccc2)CC1 | ? | -2% | ?
O=C(Oc1cccc(C(=S)N2CCCCC2)c1)c1ccccc1 | . | . | 2.5µM*
NC(=O)C1=C[C@@H](c2ccc(Br)cc2)C[C@@H](OCc2ccc(CO)cc2)O1 | . | . | 2%
Cc1ccc(N=Cc2c(O)[nH]c3ccccc23)c([N+](=O)[O-])c1 | . | . | -1%
CCN1CCCC(CO)(Cc2ccccc2)C1 (configuration not stated) | . | . | 6%
COc1cccc(C(=O)N/N=C2\SCC(=O)N2Cc2ccc3c(c2)OCO3)c1 | -16 | -23% | 1%
C/C(=N\O)c1ccc2[nH]ccc2c1 | 10 | -1% | 5%
SMILES | PNC assembly inh | HPGD inh | ALDH1A1 block
C=C(C)CNC(=S)N=Nc1c(O)[nH]c2ccc([N+](=O)[O-])cc12 | . | . | -7%
CC(C)C(NC(=O)c1ccc(F)cc1)C(=O)OCC(=O)N1CC(=O)Nc2ccccc21 (configuration not stated) | -15 | -9% | 3%
COC(=O)c1n[nH]c2ccccc12 | ? | -13% | 2%
O=C(COC(=O)c1c2c(nc3ccccc13)CCCC2)Nc1ccc2c(c1)OCO2 | ? | -21% | 8.9µM*
C1CCN2C[C@H]3C[C@H](CN4CCCCC34)C2C1 (some centres not stated) | . | -9% | 1%
COC(=O)C(C)(C)ONC(=O)Nc1ccc(C)cc1 | 11 | -18% | 5%
CC1CCN(C(=O)c2cc3ccccc3o2)CC1 | -24 | 11µM* | ?
O=C(CSc1nnc(NC(=O)c2ccco2)s1)Nc1ccc2c(c1)OCCO2 | . | . | -3%
CCN(CC)S(=O)(=O)c1ccc(Cl)c(C(=O)NC)c1 | 4 | -6% | -6%
COC(=O)c1cc(C(=O)NCCN2C(=O)S/C(=C\c3cccs3)C2=O)cc([N+](=O)[O-])c1 | ? | -16% | ?
CCn1c(SCC(=O)N(C)c2c(N)n(Cc3ccccc3)c(=O)[nH]c2=O)nc2ccccc21 | . | . | -9%
COC(=O)CCCCC(=O)OC | . | -1% | -6%
Cc1ccc(C(=O)NC(=S)Nc2ccc(N3CCOCC3)cc2)c(C)c1 | . | . | 32µM*
O=C(NNS(=O)(=O)c1ccccc1[N+](=O)[O-])c1ccc(O)cc1 | -25 | 13µM* | 3.2µM*
CC1=C(C(=O)OCCNC(=O)c2ccccc2O)C(c2ccccc2[N+](=O)[O-])C(C(=O)OCC2CCCO2)=C(C)N1 (configuration not stated) | ? | -3% | -2%
CCOC(=O)Cc1[nH]nc2c1C(c1ccsc1)C(C#N)=C(N)O2 (configuration not stated) | . | . | -5%
Cc1ccc(NC(=O)Cn2cccc2)cc1C | 52 | ? | -17%
CCCC[C@@H](NC(=O)[C@@H](Cc1cn(C(=O)OC)c2ccccc12)NC(=O)[C@H](CC(C)(C)C)NC(=O)N1[C@H](C)CCC[C@@H]1C)C(=O)O | . | 0% | 6%
Nc1ccc2c(c1)N=[N+]([O-])c1cc(N)ccc1C2 | . | . | 3%

Source: PubChem BioAssay (National Center for Advancing Translational Sciences (NCATS))
